About 7,900 targets were measured; listed, in parts, are those with a hit and a random draw of the rest. About 0.6% of all pairs of compound and target were hits.
Assays:
Assay in all cases: log2 fold change, soluble protein after heating vs DMSO (PISA); higher = thermal stabilisation; K562 cells, 10 uM, 30 min; active = over 0.2 and 3.5 SD of the protein, either way, in both replicates (recomputed)
[1] = compound: CC1=C(C=C(C=C1)NC(=O)C2=CC(=CC=C2)C(C)(C)C#N)NC3=CC4=C(C=C3)N=CN(C4=O)C
Outline: (§1)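 Soluble protein was defined as the supernatant after 21,000xg for 90 min. It came from K562 cells at 2×10^6 cells/mL given 10 μM compound for 30 min, heated in aliquots for 3 min across 48°C-58°C, pooled, and extracted in PBS with 0.5% NP-40 at 4°C, and was quantified by TMTpro 16plex LC-MS/MS with equalised channel sums. Thermal stability against control samples, from duplicates, is reported as log2 fold change.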

[2] = compound: CC1=C(C=C(C=C1)NC(=O)C2=CC(=CC=C2)N(C)C)NC(=O)C3=CC=C(C=C3)O
Outline: as §1

[3] = compound: CC1=CC=C(C=C1)SC2=C3C=C(SC3=CN=C2)C(=O)N
Outline: as §1

[4] = compound: CC1=NC(=CC=C1)C2=C(N=C(N2)C(C)(C)C)C3=CC4=NC=CN=C4C=C3
Outline: as §1

[5] = compound: CCCCN(Cc1ccc(C(=O)NO)cc1)C(=O)Nc1ccccc1 [Nexturastat A]
Outline: as §1

[6] = compound: CCCS(=O)(=O)Nc1ccc(F)c(C(=O)c2c[nH]c3ncc(-c4ccc(Cl)cc4)cc23)c1F [vemurafenib]
Outline: as §1

[7] = compound: CCCS(=O)(=O)Nc1ccc(F)c(C(=O)c2c[nH]c3ncc(Cl)cc23)c1F
Outline: as §1

[8] = compound: CCCc1cc(C)[nH]c(=O)c1CNC(=O)c1cc(-c2ccnc(N3CCN(C)CC3)c2)cc2c1cnn2C(C)C
Outline: as §1

[9] = compound: CCN(CC)Cc1ccc2cc(COC(=O)Nc3ccc(C(=O)NO)cc3)ccc2c1 [givinostat]
Outline: as §1

[10] = compound: CCN(CCCOc1ccc2c(Nc3cc(CC(=O)Nc4cccc(F)c4)[nH]n3)ncnc2c1)CCOP(=O)(O)O [barasertib]
Outline: as §1

Measured: log2 fold change

POLD1 (UniProt P28340)
inactive: [1] -0.083 | [2] -0.028 | [3] 0.018 | [4] 0.022 | [5] 0.02 | [6] 0.033 | [7] 0.071 | [8] 0.006 | [9] 0.021 | [10] 0.005

PRKCB isoform 2 (UniProt P05771)
inactive: [1] 0.005 | [2] -0.014 | [3] -0.003 | [4] 0.01 | [5] -0.01 | [6] 0.009 | [7] -0.007 | [8] 0.002 | [9] 0.001 | [10] 0.015

PSMC1 (UniProt P62191)
inactive: [1] 0.024 | [2] 0.033 | [3] -0.038 | [4] -0.069 | [5] 0.026 | [6] -0.064 | [7] -0.06 | [8] -0.012 | [9] -0.073 | [10] -0.073

PITRM1 isoform 2 (UniProt Q5JRX3)
Chain of UniProt Q5JRX3 (Q5JRX3 whole entry, looked up): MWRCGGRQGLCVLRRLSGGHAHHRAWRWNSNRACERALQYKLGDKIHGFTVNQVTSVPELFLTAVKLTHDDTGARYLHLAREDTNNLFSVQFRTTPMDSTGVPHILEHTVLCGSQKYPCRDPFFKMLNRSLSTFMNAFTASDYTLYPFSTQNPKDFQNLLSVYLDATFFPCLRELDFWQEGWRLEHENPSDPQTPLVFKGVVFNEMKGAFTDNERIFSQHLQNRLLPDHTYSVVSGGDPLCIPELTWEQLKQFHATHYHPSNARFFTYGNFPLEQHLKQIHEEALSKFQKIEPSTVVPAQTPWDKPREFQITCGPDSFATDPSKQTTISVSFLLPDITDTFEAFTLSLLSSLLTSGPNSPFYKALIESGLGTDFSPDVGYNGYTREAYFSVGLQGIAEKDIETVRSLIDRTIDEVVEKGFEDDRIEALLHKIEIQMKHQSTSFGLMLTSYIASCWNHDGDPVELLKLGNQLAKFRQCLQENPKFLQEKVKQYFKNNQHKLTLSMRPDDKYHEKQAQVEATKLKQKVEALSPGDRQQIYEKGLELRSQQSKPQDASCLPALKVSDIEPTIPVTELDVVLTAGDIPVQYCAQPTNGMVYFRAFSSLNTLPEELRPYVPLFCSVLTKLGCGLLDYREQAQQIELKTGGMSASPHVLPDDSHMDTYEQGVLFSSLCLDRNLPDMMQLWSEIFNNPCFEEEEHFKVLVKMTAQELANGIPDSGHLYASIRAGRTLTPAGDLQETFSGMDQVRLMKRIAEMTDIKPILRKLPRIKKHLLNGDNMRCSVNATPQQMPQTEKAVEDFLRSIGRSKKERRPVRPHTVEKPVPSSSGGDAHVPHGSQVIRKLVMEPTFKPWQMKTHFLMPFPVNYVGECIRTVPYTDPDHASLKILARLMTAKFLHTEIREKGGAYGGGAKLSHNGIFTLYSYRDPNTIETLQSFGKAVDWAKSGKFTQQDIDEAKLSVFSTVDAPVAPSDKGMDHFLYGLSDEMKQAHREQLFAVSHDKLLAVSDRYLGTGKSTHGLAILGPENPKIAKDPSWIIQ
inactive: [1] 0.21 | [2] -0.064 | [3] 0.047 | [4] 0.073 | [5] -0.152 | [6] 0.002 | [7] -0.002 | [8] 0.018 | [9] -0.047 | [10] -0.03

PIGG (UniProt Q5H8A4)
inactive: [1] 0.016 | [2] -0.003 | [3] 0.004 | [4] -0.007 | [5] 0.018 | [6] 0.359 | [7] -0.019 | [8] -0.045 | [9] 0.001 | [10] 0.001

PSMB4 (UniProt P28070)
Chain of UniProt P28070 (P28070 whole entry, looked up): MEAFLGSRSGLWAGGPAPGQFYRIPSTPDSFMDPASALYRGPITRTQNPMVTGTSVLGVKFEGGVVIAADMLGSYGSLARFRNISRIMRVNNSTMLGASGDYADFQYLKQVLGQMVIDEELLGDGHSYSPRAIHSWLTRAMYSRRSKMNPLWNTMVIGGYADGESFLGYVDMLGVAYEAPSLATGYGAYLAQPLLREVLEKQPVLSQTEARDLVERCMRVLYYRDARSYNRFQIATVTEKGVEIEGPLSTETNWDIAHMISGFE
inactive: [1] -0.026 | [2] 0.02 | [3] -0.075 | [4] -0.031 | [5] 0.023 | [6] -0.027 | [7] -0.029 | [8] 0.008 | [9] -0.008 | [10] -0.052

PDPK1 (UniProt O15530)
inactive: [1] -0.026 | [2] -0.055 | [3] 0.019 | [4] -0.007 | [5] -0.12 | [6] 0.03 | [7] 0.003 | [8] -0.018 | [9] 0.032 | [10] 0.035

PEX11B (UniProt O96011)
inactive: [1] 0.06 | [2] -0.039 | [3] 0.321 | [4] -0.008 | [5] -0.076 | [6] 0.08 | [7] 0 | [8] 0.029 | [9] 0.008 | [10] -0.002

PRPF40A (UniProt O75400)
inactive: [1] 0.016 | [2] 0 | [3] 0.022 | [4] 0.018 | [5] -0.051 | [6] 0.109 | [7] 0.02 | [8] 0.073 | [9] 0.156 | [10] 0

PRKAR1B (UniProt P31321)
Chain of UniProt P31321 (P31321 whole entry, looked up): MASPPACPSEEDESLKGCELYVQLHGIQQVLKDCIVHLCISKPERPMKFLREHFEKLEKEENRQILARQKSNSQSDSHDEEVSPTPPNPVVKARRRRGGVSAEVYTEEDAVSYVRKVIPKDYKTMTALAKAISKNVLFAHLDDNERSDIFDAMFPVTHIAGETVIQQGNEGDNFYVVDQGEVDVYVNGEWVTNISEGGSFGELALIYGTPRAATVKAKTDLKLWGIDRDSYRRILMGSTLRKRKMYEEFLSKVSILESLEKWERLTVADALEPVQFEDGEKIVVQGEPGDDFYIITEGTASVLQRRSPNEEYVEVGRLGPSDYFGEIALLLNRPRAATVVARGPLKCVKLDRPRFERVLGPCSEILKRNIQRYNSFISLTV
inactive: [1] 0.102 | [2] -0.019 | [3] 0.004 | [4] -0.057 | [5] 0.015 | [6] 0.04 | [7] -0.038 | [8] 0.133 | [9] -0.036 | [10] -0.12

PSMD13 (UniProt Q9UNM6)
inactive: [1] 0.03 | [2] 0.034 | [3] -0.068 | [4] -0.029 | [5] 0.064 | [6] -0.05 | [7] -0.048 | [8] -0.016 | [9] -0.05 | [10] -0.041

PRKACB isoform 2 (UniProt P22694)
inactive: [1] -0.014 | [2] 0.015 | [3] 0.011 | [4] 0.077 | [5] 0.059 | [6] -0.007 | [7] 0.031 | [8] -0.129 | [9] -0.024 | [10] 0.036

PRKCD (UniProt Q05655)
inactive: [1] -0.015 | [2] -0.025 | [3] -0.012 | [4] -0.016 | [5] -0.032 | [6] 0.015 | [7] 0.013 | [8] -0.045 | [9] -0.021 | [10] 0.023

PCNT (UniProt O95613)
inactive: [1] -0.104 | [2] 0.068 | [3] -0.117 | [4] -0.116 | [5] 0.007 | [6] -0.122 | [7] -0.103 | [8] -1.05 | [9] 0.255 | [10] 0.045

PIK3CB (UniProt P42338)
inactive: [1] -0.034 | [2] -0.009 | [3] 0.024 | [4] 0.054 | [5] 0.013 | [6] 0.022 | [7] -0.001 | [8] -0.041 | [9] 0.052 | [10] 0.077

POLA2 (UniProt Q14181)
Chain of UniProt Q14181 (Q14181 whole entry, looked up): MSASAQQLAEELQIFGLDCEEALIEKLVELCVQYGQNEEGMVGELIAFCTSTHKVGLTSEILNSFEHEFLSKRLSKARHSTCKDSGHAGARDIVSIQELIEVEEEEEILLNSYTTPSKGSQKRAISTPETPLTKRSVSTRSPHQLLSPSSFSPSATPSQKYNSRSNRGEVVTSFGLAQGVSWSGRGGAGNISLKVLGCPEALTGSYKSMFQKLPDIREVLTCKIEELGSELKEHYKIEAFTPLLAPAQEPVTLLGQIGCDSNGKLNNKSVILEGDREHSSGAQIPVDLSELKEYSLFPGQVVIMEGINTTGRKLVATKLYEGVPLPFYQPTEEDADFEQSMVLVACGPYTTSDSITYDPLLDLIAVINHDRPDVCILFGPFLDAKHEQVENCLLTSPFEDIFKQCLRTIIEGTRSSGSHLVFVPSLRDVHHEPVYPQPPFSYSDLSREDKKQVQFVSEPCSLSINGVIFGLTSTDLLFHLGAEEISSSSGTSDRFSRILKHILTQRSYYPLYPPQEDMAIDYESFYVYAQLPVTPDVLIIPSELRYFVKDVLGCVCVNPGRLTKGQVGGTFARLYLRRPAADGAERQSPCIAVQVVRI
inactive: [1] 0.073 | [2] 0.044 | [3] -0.037 | [4] 0.061 | [5] -0.011 | [6] 0.034 | [7] 0.048 | [8] -0.02 | [9] 0.021 | [10] 0.021

PTRH2 (UniProt Q9Y3E5)
inactive: [1] 0.009 | [2] -0.007 | [3] 0.032 | [4] 0.144 | [5] -0.078 | [6] -0.05 | [7] -0.009 | [8] -0.025 | [9] -0.064 | [10] -0.022

PRMT7 (UniProt Q9NVM4)
inactive: [1] 0.056 | [2] -0.197 | [3] 0.065 | [4] -0.055 | [5] -0.003 | [6] -0.03 | [7] 0.145 | [8] -0.014 | [9] 0.042 | [10] 0.023

PLEKHM2 (UniProt Q8IWE5)
inactive: [1] 0.064 | [2] 0.035 | [3] 0.052 | [4] -0.011 | [5] -0.028 | [6] 0.075 | [7] 0.124 | [8] 0.038 | [9] 0.177 | [10] 0.076

PTMA (UniProt P06454)
Chain of UniProt P06454 (P06454 whole entry, looked up): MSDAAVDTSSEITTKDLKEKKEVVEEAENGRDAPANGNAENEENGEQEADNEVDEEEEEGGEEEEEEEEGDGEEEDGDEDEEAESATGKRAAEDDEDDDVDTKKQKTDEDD
inactive: [1] 0.133 | [2] -0.041 | [3] 0.053 | [4] 0.213 | [5] -0.077 | [6] 0.05 | [7] -0.044 | [8] -0.008 | [9] -0.022 | [10] -0.013

POMK (UniProt Q9H5K3)
Chain of UniProt Q9H5K3 (Q9H5K3 whole entry, looked up): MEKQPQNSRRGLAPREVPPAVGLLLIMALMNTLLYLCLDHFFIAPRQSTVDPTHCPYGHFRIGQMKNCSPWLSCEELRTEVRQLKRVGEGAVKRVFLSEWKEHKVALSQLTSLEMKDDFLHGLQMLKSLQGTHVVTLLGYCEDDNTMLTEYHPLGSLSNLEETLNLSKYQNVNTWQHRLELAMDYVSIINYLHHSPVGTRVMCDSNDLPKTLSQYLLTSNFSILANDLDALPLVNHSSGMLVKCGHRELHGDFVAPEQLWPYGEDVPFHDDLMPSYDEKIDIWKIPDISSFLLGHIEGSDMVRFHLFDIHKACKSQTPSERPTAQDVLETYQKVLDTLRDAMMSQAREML
inactive: [1] 0.029 | [2] -0.018 | [3] 0.028 | [4] 0 | [5] -0.01 | [6] 0.04 | [7] 0.041 | [8] 0 | [9] 0.002 | [10] 0.11

PPIL2 (UniProt Q13356)
Chain of UniProt Q13356 (Q13356 whole entry, looked up): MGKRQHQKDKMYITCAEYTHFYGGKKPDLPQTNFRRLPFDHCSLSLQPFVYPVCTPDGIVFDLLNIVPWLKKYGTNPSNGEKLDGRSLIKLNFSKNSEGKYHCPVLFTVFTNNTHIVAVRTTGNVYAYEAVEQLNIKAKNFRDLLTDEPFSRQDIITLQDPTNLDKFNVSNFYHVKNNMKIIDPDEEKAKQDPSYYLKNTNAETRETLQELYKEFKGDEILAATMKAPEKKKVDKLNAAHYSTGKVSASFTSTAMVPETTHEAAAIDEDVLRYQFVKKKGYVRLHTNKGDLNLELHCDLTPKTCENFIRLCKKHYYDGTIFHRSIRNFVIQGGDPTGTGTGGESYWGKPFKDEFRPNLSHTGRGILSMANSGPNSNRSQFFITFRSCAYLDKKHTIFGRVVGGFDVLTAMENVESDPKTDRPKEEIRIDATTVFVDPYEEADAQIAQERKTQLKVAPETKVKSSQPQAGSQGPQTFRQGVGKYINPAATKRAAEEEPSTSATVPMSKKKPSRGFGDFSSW
inactive: [1] 0.005 | [2] -0.084 | [3] 0.04 | [4] 0.023 | [5] -0.059 | [6] 0.113 | [7] 0.123 | [8] 0.016 | [9] 0.123 | [10] 0.073

PSMD8 (UniProt P48556)
Chain of UniProt P48556 (P48556 whole entry, looked up): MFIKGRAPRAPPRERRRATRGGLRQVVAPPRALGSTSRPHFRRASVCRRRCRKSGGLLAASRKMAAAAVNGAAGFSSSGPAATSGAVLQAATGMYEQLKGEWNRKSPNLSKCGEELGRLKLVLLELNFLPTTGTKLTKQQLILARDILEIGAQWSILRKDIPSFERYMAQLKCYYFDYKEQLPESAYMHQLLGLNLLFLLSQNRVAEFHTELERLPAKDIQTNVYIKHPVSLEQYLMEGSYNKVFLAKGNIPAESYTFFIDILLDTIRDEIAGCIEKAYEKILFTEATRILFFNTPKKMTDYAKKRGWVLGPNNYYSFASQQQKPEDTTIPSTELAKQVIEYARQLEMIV
inactive: [1] 0.044 | [2] 0.047 | [3] -0.056 | [4] -0.045 | [5] 0.128 | [6] -0.082 | [7] -0.073 | [8] 0.022 | [9] -0.04 | [10] -0.034

POLR2K (UniProt P53803)
inactive: [1] -0.036 | [2] 0.065 | [3] 0.056 | [4] 0.024 | [5] -0.162 | [6] -0.001 | [7] -0.024 | [8] 0.075 | [9] -0.137 | [10] 0.023

PIKFYVE (UniProt Q9Y2I7)
inactive: [1] -0.012 | [2] -0.02 | [3] 0.005 | [4] 0.006 | [5] 0.004 | [6] 0.091 | [7] 0.109 | [8] -0.001 | [9] 0.054 | [10] 0.013

PCBP2 isoform 3 (UniProt Q15366)
inactive: [1] 0.054 | [2] -0.024 | [3] 0.065 | [4] 0.149 | [5] -0.006 | [6] 0.056 | [7] 0.129 | [8] -0.004 | [9] 0.031 | [10] 0.013

PML (UniProt P29590)
Chain of UniProt P29590 (P29590 whole entry, looked up): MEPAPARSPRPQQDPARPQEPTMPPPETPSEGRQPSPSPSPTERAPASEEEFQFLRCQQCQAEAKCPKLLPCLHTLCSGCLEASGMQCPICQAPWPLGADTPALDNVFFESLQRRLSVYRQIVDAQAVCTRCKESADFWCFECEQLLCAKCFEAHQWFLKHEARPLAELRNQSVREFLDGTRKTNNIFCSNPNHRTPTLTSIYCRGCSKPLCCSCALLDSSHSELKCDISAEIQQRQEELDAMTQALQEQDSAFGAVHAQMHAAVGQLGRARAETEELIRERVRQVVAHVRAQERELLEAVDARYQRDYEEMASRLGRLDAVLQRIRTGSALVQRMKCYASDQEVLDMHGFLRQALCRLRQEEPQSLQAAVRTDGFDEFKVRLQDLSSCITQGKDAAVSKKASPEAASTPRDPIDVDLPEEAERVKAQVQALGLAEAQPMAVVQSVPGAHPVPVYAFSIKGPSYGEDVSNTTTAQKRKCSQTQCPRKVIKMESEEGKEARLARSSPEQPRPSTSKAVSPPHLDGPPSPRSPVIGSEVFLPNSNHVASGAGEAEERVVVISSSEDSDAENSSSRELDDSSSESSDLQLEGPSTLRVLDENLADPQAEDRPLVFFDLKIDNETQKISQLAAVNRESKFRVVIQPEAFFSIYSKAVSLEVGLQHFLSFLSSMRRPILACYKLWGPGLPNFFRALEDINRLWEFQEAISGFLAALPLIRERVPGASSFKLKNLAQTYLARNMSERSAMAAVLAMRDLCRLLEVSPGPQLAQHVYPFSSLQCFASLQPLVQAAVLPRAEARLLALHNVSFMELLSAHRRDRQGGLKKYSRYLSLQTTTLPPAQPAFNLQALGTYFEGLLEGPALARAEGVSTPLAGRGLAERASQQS
inactive: [1] -0.024 | [2] -0.001 | [3] -0.009 | [4] -0.02 | [5] -0.002 | [6] -0.044 | [7] 0.018 | [8] -0.007 | [9] -0.014 | [10] 0.01

PSMD12 (UniProt O00232)
inactive: [1] 0.066 | [2] -0.004 | [3] -0.005 | [4] -0.011 | [5] 0.047 | [6] -0.031 | [7] 0.009 | [8] 0.052 | [9] -0.002 | [10] -0.044

PDIK1L (UniProt Q8N165)
Chain of UniProt Q8N165 (Q8N165 whole entry, looked up): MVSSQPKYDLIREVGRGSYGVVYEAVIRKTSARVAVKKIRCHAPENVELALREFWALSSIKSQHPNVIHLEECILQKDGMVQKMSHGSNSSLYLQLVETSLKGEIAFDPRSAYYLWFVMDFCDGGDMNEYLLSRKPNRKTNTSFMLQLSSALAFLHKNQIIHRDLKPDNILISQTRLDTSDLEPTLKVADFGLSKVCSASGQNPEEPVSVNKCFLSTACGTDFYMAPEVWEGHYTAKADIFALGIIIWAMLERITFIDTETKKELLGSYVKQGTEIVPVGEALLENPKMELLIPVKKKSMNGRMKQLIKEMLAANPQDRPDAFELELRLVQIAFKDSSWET
inactive: [1] -0.079 | [2] 0.031 | [3] -0.265 | [4] 0.068 | [5] -0.077 | [6] 0.026 | [7] 0 | [8] 0.03 | [9] 0.034 | [10] 0.055

PTRHD1 (UniProt Q6GMV3)
inactive: [1] -0.051 | [2] -0.098 | [3] 0.017 | [4] 0.022 | [5] 0.074 | [6] 0.059 | [7] -0.024 | [8] -0.024 | [9] -0.008 | [10] 0.034

From the supplement of paper PMC10849652
